Measured values published in PubChem BioAssay (NCI).
About 83,000 compounds went through this panel and 20% of them were active in at least one assay; those are over-represented in the sample as a whole.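 Percent growth is the endpoint: 0 to 100 indicates growth inhibition (40 means 60% inhibition), 0 means no net growth, and negative values indicate cell death.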

Legend:
Assay in all cases: NCI-60 one-dose screen, 48 h (100 = growth as untreated, 0 = no growth, -100 = all killed)
Settings in all cases: 10 µM unless noted; active means growth percent below 10; inactive means the rest
[1] = tested on: RPMI-8226 leukemia
[2] = tested on: OVCAR-8 ovarian
[3] = tested on: OVCAR-5 ovarian
[4] = tested on: OVCAR-4 ovarian
[5] = tested on: IGROV1 ovarian
[6] = tested on: OVCAR-3 ovarian
[7] = tested on: HS 578T breast
[8] = tested on: NCI/ADR-RES ovarian
[9] = tested on: SK-OV-3 ovarian

Measured: growth

O=C(O)Cc1ccccn1
inactive: [1] 102% | [2] 102% | [3] 101% | [4] 117% | [5] 105% | [6] 114% | [7] 109% | [8] 111%

Cn1c2ccccc2c2nnc(NCCCCO)nc21
inactive: [2] 100% | [3] 86.5% | [4] 94.6% | [9] 86.5% | [5] 57.8% | [6] 88.6% | [7] 81.6% | [8] 94.3%

O=S(Cc1ccccc1)/C(=C/NC(=S)Nc1cc(Cl)ccc1Cl)c1ccccc1 (configuration not stated)
inactive: [1] 102% | [3] 100% | [4] 105% | [9] 101% | [5] 95.8% | [6] 110% | [7] 102% | [8] 105%

CCOC(=O)/C(C#N)=C\c1c[nH]c2ccccc12
inactive: [1] 55.7% | [2] 85% | [3] 111% | [4] 86.8% | [9] 96.2% | [6] 103% | [7] 116% | [8] 88.5%
